MITF inh: inhibitors of human MITF; O75030; AlphaScreen MITF homodimerization, bead proximity signal; inhibition, % at 2.6 µM; actives 0.91% (n = 650,000); in the data active = inhibition above about 50%
Target sequence (O75030 whole entry, looked up): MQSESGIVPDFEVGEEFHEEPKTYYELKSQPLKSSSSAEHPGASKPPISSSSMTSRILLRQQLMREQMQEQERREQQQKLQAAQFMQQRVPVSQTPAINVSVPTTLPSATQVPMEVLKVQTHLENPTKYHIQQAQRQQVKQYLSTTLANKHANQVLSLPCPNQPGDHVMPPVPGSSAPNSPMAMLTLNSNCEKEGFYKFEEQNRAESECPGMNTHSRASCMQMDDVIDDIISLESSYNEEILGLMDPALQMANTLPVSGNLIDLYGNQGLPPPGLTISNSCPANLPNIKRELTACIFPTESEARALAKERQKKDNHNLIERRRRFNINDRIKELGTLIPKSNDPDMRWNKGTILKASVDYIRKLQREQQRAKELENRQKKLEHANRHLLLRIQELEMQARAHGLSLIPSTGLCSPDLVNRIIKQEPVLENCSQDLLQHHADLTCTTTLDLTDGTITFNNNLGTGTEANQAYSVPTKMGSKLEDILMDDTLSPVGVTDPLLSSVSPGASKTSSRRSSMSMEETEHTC
TEAD-YAP block: TEAD-YAP interaction inhibition. HEK-TIYL cells, TEAD-Gal4/YAP UAS-luciferase luminescence. inhibition, % at 9.12 µM. actives 1.4% (n = 640,000); in the data active = inhibition above about 32%
FBW7 activator: activators of human E3 ligase FBW7; actives 0.13% (n = 650,000); AlphaScreen FBW7–phospho-cyclin E peptide binding, activator screen; AID 1259310; Q969H0; normalized activity (activation), % at 26.1 µM; in the data active = normalized activity above about 1.9%;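 note: purified mutant Fbw7 with reduced substrate affinity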
GPR151 activ: activates the human receptor GPR151. Q8TDV0. PathHunter beta-arrestin GPR151 cells, luminescence. activation, % at 11.2 µM. actives 1% (n = 650,000). AID 1508602; in the data active = activation above about 4.9%
MITF confirm: human MITF inhibition, confirmation; inhibition, % at 2.6 µM; AlphaScreen MITF homodimerization, biotin/His-MITF beads; shares compounds with MITF inh; actives 16% (n = 4,700);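 active = inhibition above a cutoff derived from the DMSO control wells, cut at about 28% in these data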;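 note: inhibitors lower the bead chemiluminescence by keeping MITF from dimerizing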
AS interf ctr: counter-screen: compounds optically interfering with AlphaScreen | LysRS AlphaScreen counterscreen, signal interference, triplicate | inhibition, % at 2.6 µM | shares compounds with MITF inh | actives 7.6% (n = 4,700);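 active = inhibition above a cutoff derived from the DMSO control wells, cut at about 30% in these data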
Hits are given with their value; – = inactive; ! = not active in a repeat. Hits are enriched below; roughly 3.4% of the tested compounds scored in any of these assays.

SMILES	MITF inh	TEAD-YAP block	FBW7 activator	GPR151 activ	others
CC(C)N1CCN(Cc2ccccc2Br)CC1	51	–	–	–	MITF confirm=–;AS interf ctr=–
Cc1cc(N2CCNCC2)c(F)cc1[N+](=O)[O-]	–	–	–	–
Cc1cccc(N2CCNCC2C)c1 (stereo not drawn)	–	–	–	–
CN1CCN(Cc2ccccc2O)CC1	–	–	–	–
CCc1ccc(CN2CCN(Cc3ccccc3Br)CC2)cc1	57	–	–	–	MITF confirm=–;AS interf ctr=–
CCC(C)NC(=O)CN1C(=O)C(C)N=C(c2ccccc2)c2cc(Cl)ccc21 (stereo not drawn)	–	–	–	–
COc1ccc2sc(N3CCN(C)CC3)nc2c1	–	37	–	–
CCOc1cccc(OCC)c2c(C)nc(C)c1-2	76	–	–	–	MITF confirm=82;AS interf ctr=–
CC(C)c1ccc(NC(=O)CCc2nc(C3=CCN(C)CC3)no2)cc1	–	–	–	–
Cc1ccc(OP2(=S)OCCCN2c2ccccc2)cc1 (stereo not drawn)	–	–	–	–
O=C(Cc1ccccc1)N1CCN(Cc2cccnc2)CC1	69	–	–	–	MITF confirm=–;AS interf ctr=–
O=C(CN1CC2CC(C1)c1cccc(=O)n1C2)Nc1ccc(Br)cc1C(=O)c1ccccc1Cl (stereo not drawn)	–	–	–	–
O=C1c2cccc([N+](=O)[O-])c2C(=O)N1CN1CC=C(c2ccccc2)CC1	–	–	–	–
Clc1ccc(CN2CCNCC2)cc1	–	–	–	–
CSc1ccc(CN2CCN(Cc3ccccc3Cl)CC2)cc1	–	–	–	–
COc1ccc(CN2CCN(C(=O)COc3ccc(Cl)cc3)CC2)cc1OCc1ccccc1	59	–	–	–	MITF confirm=–;AS interf ctr=–
CCC(C)N1CCN(Cc2cc(OC)c(OC)c(OC)c2)CC1 (stereo not drawn)	75	–	–	–	MITF confirm=–;AS interf ctr=–
CCNC(=O)c1c(COc2ccc(C)cc2)n(Cc2ccccn2)c(C)cc1=O	–	–	–	–
O=C(COc1ccccc1)N1CCN(Cc2cccc(Cl)c2)CC1	–	–	–	–
CC1(C)CC(=O)c2sc(N[N+](=O)[O-])nc2C1	84	–	–	–	MITF confirm=–;AS interf ctr=–
CCOc1ccc(N2C(=O)/C(=C/c3ccc(Br)o3)C(=O)NC2=S)cc1	79	–	–	–
O=C(c1ccccc1)c1cc(Cl)ccc1N1C(=O)C2C3C=CC(C4CC34)C2C1=O (stereo not drawn)	–	–	–	–
Cc1ccccc1CN1CCN(c2ccc(Cl)cc2)CC1	–	–	–	–
CCOC(=O)C1C2NC(=S)N(CCc3ccccc3)C1(C)Oc1ccc(Br)cc12 (stereo not drawn)	–	–	–	–
C=C1OC(=O)OC12CC(C)(C)NC(C)(C)C2	–	–	–	–
SMILES	MITF inh	TEAD-YAP block	FBW7 activator	GPR151 activ	others
Cc1ccccc1CN1CCN(Cc2ccccc2[N+](=O)[O-])CC1	61	–	–	–	MITF confirm=–;AS interf ctr=–
Cc1cccc(OCC(=O)N2CCN(Cc3ccccc3Cl)CC2)c1	66	–	–	–	MITF confirm=–;AS interf ctr=–
Fc1ccc(CN2CCN(Cc3cccc(Cl)c3)CC2)cc1	68	–	–	–	MITF confirm=–;AS interf ctr=–
FC(F)(F)c1ccccc1CNCCc1ccc2c(c1)OCO2	55	–	–	–	MITF confirm=–;AS interf ctr=–
CCOc1ccc(N2C(=O)/C(=C/c3ccc(C)o3)C(=O)NC2=S)cc1	–	–	–	–
CCOP(=O)(OCC)SCc1ccccc1	53	–	–	–	MITF confirm=–;AS interf ctr=–
C[N+]1(C)CCc2cc3c(cc2[C@H]1[C@@H]1OC(=O)c2c1ccc1c2OCO1)OCO3	–	–	–	–
CN1CCN(Cc2ccccc2[N+](=O)[O-])CC1	–	–	–	–
CCN1CCN(Cc2c(Cl)cccc2Cl)CC1	69	–	–	–	MITF confirm=–;AS interf ctr=–
COc1ccc(C)cc1NC(=O)c1cccn(Cc2ccccc2F)c1=O	–	–	–	–
CCN1CCN(Cc2ccc(SC)cc2)CC1	–	–	–	–
Cc1[nH]c2ccccc2c1CCN	–	–	2.1	–
COc1ccc(Br)cc1CN1CCN(C(=O)COc2cccc(C)c2)CC1	58	–	–	–	MITF confirm=–;AS interf ctr=–
Fc1ccc(CN2CCN(Cc3ccccc3F)CC2)cc1	78	–	–	–	MITF confirm=–;AS interf ctr=–

Screening data: PubChem, The Scripps Research Institute Molecular Screening Center
